High-throughput results as filed in PubChem.
FBPA coupling cs = coupling enzyme interference in Giardia aldolase counter-screen. coupling enzyme system counterscreen, AmpLite Red fluorescence. hit rate 0.67% among 290,000. activity change, negative = inhibition, % at 58.2 µM, hits read low; in the data active = activity change below about -30%
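Compounds tested against the coupling enzymes alone at 57.5 uM final; readout was AmpLite Red fluorescence (525/598 nm) after 20 min at RT.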
JMJD2E inh = inhibitors of human JMJD2E histone demethylase. B2RXH2. JMJD2E catalytic domain, FDH-coupled NADH fluorescence (FDH is formaldehyde dehydrogenase). Potency, µM (highest dose often 57.1 µM), without a hit: at the highest dose activity change, negative = inhibition, hits mostly inhibitors. hit rate 1.6% among 230,000. AID 2147;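 note: potency is the fitted concentration of half-maximal effect; 0% = wells with enzyme and -100% = buffer wells without enzyme; nearly all actives have a fitted effect of over 50% in size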
RGS12 GoLoco inh = RGS12 GoLoco-Gai1 interaction inhibition; P63096; Gai1:RGS12 GoLoco peptide FP, rhodamine, 10 min; Potency, µM (titrated, usually from 61.6 µM), inactives show at the top dose activity, negative = inhibition, usual class: inhibitors; hit rate 0.44% among 230,000; AID 880; active = well fitted inhibition curve with a large enough effect, not every such curve was filed as active; inactive = no such curve, though single readings can be large or run the other way; note: potency is the fitted concentration of half-maximal effect; nearly all actives have a fitted effect of over 30% in size
NPSR antag = neuropeptide S receptor (human) antagonism, cAMP; Potency, µM (top dose mostly 38.3 µM), inactives show at the highest dose activity change, negative = inhibition, usual class: inhibitors; AID 1461; Q6W5P4; hit rate 1% among 220,000; CHO-NPSR cells, cAMP TR-FRET, antagonist mode; active = well fitted curve in the direction sought with a large enough effect; inconclusive = small, poorly fitted or top-dose-only effect, or another doubt; inactive = no such curve, though single readings can be large; an effect the other way counts as inactive or inconclusive; note: potency is the fitted concentration of half-maximal effect; nearly all actives have a fitted effect of over 50% in size
Sfp PPTase inh = Sfp phosphopantetheinyl transferase inhibition; Q9F4F7; Biochemical Sfp PPTase activity, qHTS; Potency, µM, for inactives: largest response in the series, negative = inhibition, actives largely listed as inhibitors; hit rate 3.5% among 310,000; active = well fitted curve in the direction sought with a large enough effect; inconclusive = small, poorly fitted or top-dose-only effect, or another doubt; inactive = no such curve, though single readings can be large; an effect the other way counts as inactive or inconclusive;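 note: the enzyme is Sfp with the accession as filed and its product quenches rhodamine fluorescence; potency is the fitted concentration of half-maximal effect; 0% = enzyme reaction without inhibitor and -100% = no enzyme wells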
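Compounds were incubated with enzyme (final 15 nM) for 15 min at room temperature before substrate addition started the reaction. Fluorescence at 525 nm excitation, 598 nm emission was recorded immediately and after 30 minutes.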
ALDH1A1 block = blocks purified human ALDH1A1 activity | P00352 | Purified ALDH1A1, NADH fluorescence, propionaldehyde substrate | Potency, µM (highest dose often 75.3 µM), for inactives: at the highest dose activity, negative = inhibition, hits mostly inhibitors | hit rate 7.3% among 220,000;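 note: potency is the fitted concentration of half-maximal effect; plate controls were no enzyme wells and a reference inhibitor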
Target sequence (P00352 whole entry, looked up): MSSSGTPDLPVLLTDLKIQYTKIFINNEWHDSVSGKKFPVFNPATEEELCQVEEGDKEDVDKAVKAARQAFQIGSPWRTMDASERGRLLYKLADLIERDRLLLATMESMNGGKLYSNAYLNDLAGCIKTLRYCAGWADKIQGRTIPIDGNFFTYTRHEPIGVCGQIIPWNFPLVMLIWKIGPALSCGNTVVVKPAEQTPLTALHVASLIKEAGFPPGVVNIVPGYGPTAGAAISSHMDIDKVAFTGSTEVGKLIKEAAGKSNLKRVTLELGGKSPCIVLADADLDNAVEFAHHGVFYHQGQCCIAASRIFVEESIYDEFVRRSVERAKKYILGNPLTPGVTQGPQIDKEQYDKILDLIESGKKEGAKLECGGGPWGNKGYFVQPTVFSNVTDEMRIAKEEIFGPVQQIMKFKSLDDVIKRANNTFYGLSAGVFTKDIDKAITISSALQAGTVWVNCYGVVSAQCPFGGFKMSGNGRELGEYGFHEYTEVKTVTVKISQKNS
Starred values were filed as active, the others as inactive; ? = inconclusive; . = not tested or not shown; [ ] = dose if it differs, or a comment. Most compounds without a hit are left out; they make up all but 8.5% or so of the library. Unless noted, calls come from the whole dose curve; as a rule, active = well fitted inhibition curve with a large enough effect (not every such curve was filed as active); inconclusive = small, poorly fitted or top-dose-only effect, or another doubt; inactive = no such curve, though single readings can be large or run the other way. Unless noted, % is set by controls: 0 for no effect and ±100 for the full control effect.

SMILES	FBPA coupling cs	JMJD2E inh	RGS12 GoLoco inh	NPSR antag	Sfp PPTase inh	ALDH1A1 block
NS(=O)(=O)c1ccc(CNC(=O)Cc2ccccc2[N+](=O)[O-])cc1	0.5	.	.	.	17.7%	.
CC1(C)Cc2c(oc3ncn4ncnc4c23)CO1	1.1	1.8%	6.1%	1.9%[46.1 µM]	16.7%	10.4%
O=C1C=C(NNC(=O)c2ccncc2)CC(c2ccccc2)C1 (stereo unspecified)	1.8	?	168.2%	0.2%	18.3%	8.91µM*
COc1ccc(C(=O)N/N=C/c2sc(N3CCOCC3)nc2-c2ccccc2)cc1OC	3.0	?	8.2%	-16.2%	9.9%	-12.2%
O=C(C(=O)N1CCN(C(=O)c2ccco2)CC1)c1c[nH]c2ccccc12	2.3	-7.4%	1.0%	13.7%	11.5%	1.7%
Cc1ncc(CO)c(/C=N/NC(=S)Nc2ccc(C(C)C)cc2)c1O	-0.3	?	33.4%	-6.4%	22.4µM*	.
CCOc1ccc2nc(NC(=O)CSc3cn[nH]n3)sc2c1	-0.3	.	.	.	-5.4%	.
CCCOc1cccc(C(=O)NC(=S)Nc2cccc(NC(=O)c3ccccc3Cl)c2)c1	0.0	11.6%	0.3%	-22.4%	26.6%	12.6µM*
CC(C)CC(=O)Nc1c2c(nn1-c1cccc(Cl)c1)CS(=O)C2 (stereo unspecified)	-1.4	.	.	.	-6.9%	.
CSc1ccccc1C(=O)N1CCN(c2ncccn2)CC1	-2.1	-27.8%	8.3%	-2.2%	21.6%	-6.7%
C#Cc1ccc(CN2CCC(Oc3cc(C(=O)NC4CC4)ccc3OC)CC2)cc1	1.7	.	.	.	16.2%	.
COC(=O)C1C2C=CC3(CN(Cc4cccs4)C(=O)C13)O2 (stereo unspecified)	2.7	7.0%	-9.6%	-6.6%[7.67 µM]	7.2%	-9.8%
COc1ccccc1NC(=O)c1c[nH]c2ccccc12	-7.2	.	.	.	11.0%	.
NS(=O)(=O)c1ccc(NCc2nc3ccccc3[nH]2)cc1	.	.	5.0%[14.2 µM]	.	.	0.2%[13.5 µM]
CC(C)C(=O)Nc1ccc(N2CCCC2)cc1	-32.0*	-28.1%	4.6%	?	79.4µM*	-18.5%
Cc1ccc(/C([O-])=C(/C(=S)NCCN2CCOCC2)[n+]2ccccc2)cc1[N+](=O)[O-]	-6.9	-4.1%	-8.0%	0.1%	20µM*	22.4µM*
COc1ccc(CCNC(=O)CC2SC(=NCc3ccccc3)NC2=O)cc1 (stereo unspecified)	2.8	1.3%	10.1%	2.2%	9.4%	31.6µM*
NNC(=O)c1cc(C23CC4CC(CC(C4)C2)C3)[nH]n1	-0.1	.	.	.	10.4%	.
CCOC(=O)c1cnc2ccc(OCC)cc2c1N1CCN(C)CC1	-38.8*	-2.6%	.	-24.3%[46.1 µM]	-10.0%	?
COc1cccc(/C=N/n2nnc3c(cnn3-c3ccccc3)c2=O)c1	-0.3	-0.8%	11.3%	-6.9%[46.1 µM]	24.7%	0.891µM*
Cc1ccc(C)c(CN2C(=O)c3ccccc3S(=O)(=O)c3ccc(C(=O)N4CCN(C)CC4)cc32)c1	.	.	.	.	9.1%	.
COc1ccc(C(=O)c2oc3ccccc3c2N)cc1	-8.6	?	-16.3%	-18.4%[46.1 µM]	79.4µM*	?
Nc1ccc(S(N)(=O)=O)cc1N	-27.8	7.94µM*	10.6%	-15.7%	10.4%	.
O=c1c(Cl)c(N2CCN(c3ccccc3)CC2)cnn1C12CC3CC(CC(C3)C1)C2	0.2	-9.5%	1.6%	-12.2%	4.4%	10µM*
O=C1/C(=C/c2cccnc2)SC(=S)N1CC1CCCO1 (stereo unspecified)	3.7	-7.7%	12.6%	5.7%	2.4%	5.01µM*
Cc1cnc(C(=O)Nc2ccc(C(C)C)cc2)cn1	-3.4	-0.9%	2.5%	-0.8%	-0.1%	-2.7%
COC(=O)C1(C(=O)OC)C/C=C\C/C=C\c2ccccc2C1C[N+](=O)[O-] (stereo unspecified)	2.9	-4.2%	1.4%	.	1.3%	9.1%
Clc1cccc(Nc2nc(N3CCOCC3)nc(N3CCOCC3)n2)c1	0.0	.	.	.	1.0%	.
